Compound activity from PubChem.
Most compounds without a hit are left out; they make up all but 1.3% or so of the library.
AGP1-GFP MLPCN = alters AGP1-GFP fluorescence in TOR pathway yeast screen; S. cerevisiae AGP1-GFP multiplex flow cytometry, 3 h; GFP as percent of DMSO wells; GFP response vs DMSO, % at 10 µM; actives 0.02% (n = 320,000); AID 2066;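 active = GFP response relative to DMSO above a set limit, near screen average plus 3 SD, cut at about 150% in these data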;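 note: median GFP channel fluorescence of the gated AGP1 strain per well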
CIT2 TOR yeast = modulators of TOR pathway CIT2-GFP in S. cerevisiae; S. cerevisiae CIT2-GFP strain, flow cytometry, 3 h; 100 means same as DMSO wells; actives 0.065% (n = 320,000); GFP response vs DMSO, % at 10 µM;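 active = GFP response relative to DMSO above a set limit, near the screen mean plus 3 SD, cut at about 150% in these data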;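 note: ratio of well median GFP fluorescence to mean of DMSO wells on the plate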
Efflux pump mplx = antifungal efflux pump inhibition, Nile Red retention | actives 0.44% (n = 330,000) | S. cerevisiae Candida pump triplex | inhibition, % at 10 µM;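 active = plate passing quality check with inhibition over a set limit, or well fluorescence over plate mean plus 4 SD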;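 note: Nile Red retained in pooled yeast measured as flow cytometry median fluorescence; higher means more Nile Red kept so more efflux inhibition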
LAP4 TOR yeast = modulators of TOR pathway LAP4-GFP in S. cerevisiae; S. cerevisiae LAP4-GFP multiplex, flow cytometry GFP, 3 h; median GFP as percent of DMSO wells; GFP response vs DMSO, % at 10 µM; actives 0.34% (n = 320,000); AID 2023;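 active = GFP response vs DMSO above a set limit, about the screen mean plus 3 SD, cut at about 150% in these data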
RPL19A-GFP yeast = yeast TOR pathway RPL19A-GFP modulation; S. cerevisiae RPL19A-GFP strain, flow cytometry, 3 h; stronger effect = lower value; percent response vs DMSO, % at 10 µM; actives 0.3% (n = 330,000);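 active = percent response vs DMSO below 50%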;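 note: median channel GFP fluorescence of the barcoded RPL19A-GFP strain; lower means less RPL19A-GFP as with rapamycin TOR inhibition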
MEP2 TOR yeast = yeast TOR pathway MEP2-GFP modulation; actives 0.51% (n = 330,000); GFP response vs DMSO, % at 10 µM; S. cerevisiae MEP2-GFP strain, flow cytometry GFP, 3 h; 100% = DMSO control level; AID 2016;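 active = GFP response versus DMSO above a set limit, roughly screen mean plus 3 SD, cut at about 180% in these data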;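 note: median GFP fluorescence of the barcode-gated MEP2-GFP cells per well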
Cmpd fluor yeast = flagged as fluorescent in efflux inhibitor counter-screen | fluorescence ratio to DMSO, % at 10 µM | shares compounds with Efflux pump mplx | S. cerevisiae AD/pABC3, compound fluorescence, flow cytometry | actives 4% (n = 1,700);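 active = fluorescence ratio to DMSO above its plate's cutoff, the plate mean ratio plus 5 SD, cut at about 210% in these data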;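 note: unstained yeast with no Nile Red so the signal is compound autofluorescence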
CaMdr1 efflux inh = Candida Mdr1 efflux pump inhibition | shares compounds with Efflux pump mplx | S. cerevisiae AD/CaMDR1, Nile Red efflux, flow cytometry | inhibition, % at 10 µM | actives 1% (n = 1,700); in the data active = inhibition above about 26%;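 note: higher means more Nile Red retained so more efflux inhibition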
CaCdr2 efflux inh = inhibitors of Candida albicans Cdr2 efflux pump; shares compounds with Efflux pump mplx; S. cerevisiae AD/CaCDR2, Nile Red retention, flow cytometry; Nile Red retention ratio vs DMSO, % at 10 µM; actives 4% (n = 1,700); AID 588520; in the data active = Nile Red retention ratio vs DMSO above about 190%;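 note: higher ratio means more blocking of Cdr2 efflux of the dye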
CaCdr1 efflux inh = Candida Cdr1 efflux pump inhibition; shares compounds with Efflux pump mplx; S. cerevisiae AD/CaCDR1, Nile Red efflux, flow cytometry; inhibition, % at 10 µM; actives 1% (n = 1,700); AID 588522;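 active = inhibition above the screen-wide mean plus twice its standard deviation, cut at about 32% in these data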
Hits are given with their value; . = inactive; / = no result given.

SMILES | AGP1-GFP MLPCN | CIT2 TOR yeast | Efflux pump mplx | LAP4 TOR yeast | RPL19A-GFP yeast | MEP2 TOR yeast | Cmpd fluor yeast | CaMdr1 efflux inh | CaCdr2 efflux inh | CaCdr1 efflux inh
COc1ccc(-n2nc(C(=O)NCC(=O)N(C)Cc3ccccc3)c3ccccc3c2=O)c(OC)c1 | . | . | . | . | . | . | / | / | / | /
O=C(O)CC(NCc1ccco1)C(=O)OCC1CCCO1 (configuration not stated) | . | . | 0.7 | . | . | . | . | . | . | .
COc1cc2c(=O)n(Cc3ccco3)c(=O)n(CC(=O)c3cccc(Br)c3)c2cc1OC | . | . | 1.0 | . | . | . | . | . | . | .
OC(COCc1ccc(Cl)cc1)CN1CCCCC1 (configuration not stated) | . | . | 1.1 | . | . | . | . | . | . | .
CCOc1ccc(/C=c2\sc3nc(-c4ccco4)nn3c2=O)cc1OCC | . | . | . | . | . | . | . | . | . | .
COCCNC(=O)C(c1ccc(C)cc1)N(Cc1ccccc1)C(=O)CCC(=O)Nc1ccccn1 (configuration not stated) | . | . | . | . | . | . | / | / | / | /
O=[N+]([O-])c1ccc(Cl)c2cccnc12 | . | . | . | . | . | . | / | / | / | /
O=C(Cc1ccccc1)NN1C(=O)/C(=C/c2ccc(C(=O)O)cc2)SC1=S | . | . | . | . | . | . | . | . | . | .
CCN1C(=O)c2cccc3c(S(=O)(=O)N(C(=O)c4ccncc4)c4ccc(OC)cc4)ccc1c23 | . | . | . | . | . | . | / | / | / | /
C=CCC(C#N)(c1ccc(OC)c(OC)c1)c1cnccn1 (configuration not stated) | . | . | . | . | . | . | / | / | / | /
Cc1cc(C)cc(NC(=O)c2ccc(NC(=O)c3ccco3)cc2)c1 | . | . | . | . | . | . | . | . | . | .
CCOC(=O)C1CCCN(C(=O)c2ccc(Cl)c(S(=O)(=O)N3CCCCCC3)c2)C1 (configuration not stated) | . | . | . | . | . | . | / | / | / | /
N#Cc1cc([N+](=O)[O-])ccc1NCCc1ccccn1 | . | . | 3.5 | . | . | . | . | . | . | .
COc1ccc(CNc2cccc3[nH]c(C(F)(F)F)nc23)cc1OC | . | . | . | . | . | . | / | / | / | /
CC(C)n1cc(/C=N/Nc2ccc(C(=O)O)cc2)c2ccccc21 | . | . | . | . | . | . | / | / | / | /
Cc1occc1C(=O)NCc1cccc(CNC(=O)c2ccoc2C)c1 | . | . | 0.3 | . | . | . | . | . | . | .
COc1ccc2cc1Oc1ccc(cc1)CC1c3c(cc(OC)c4c3Oc3cc5c(cc3O4)CCNC5C2)CCN1C (configuration not stated) | . | . | . | . | . | . | / | / | / | /
COc1ccc(-c2cc(N3C(=O)Nc4ccccc4N3O)n[nH]2)cc1OC | . | . | . | . | . | . | / | / | / | /
O=c1[nH]c(S)c(/C=C2\C=Nc3ccccc32)s1 | . | . | 0.5 | . | . | . | . | . | . | .
Nc1c(Cl)cc(C2=NCCn3nc4ccccc4c32)cc1Cl | . | . | 0.6 | . | . | . | . | . | . | .
O=C(Nc1ccccc1Cl)c1cc(S(=O)(=O)N2CCCCC2)ccc1N1CCOCC1 | . | . | 1.2 | . | . | . | . | . | . | .
COc1ccc2c(c1)CC/C(=C/c1ccco1)C2=O | . | . | 20 | . | . | . | . | . | . | .
O=C1CCC(C(=O)N2CCc3ccccc3C2)CN1CCCN1CCOCC1 (configuration not stated) | . | / | . | . | . | . | / | / | / | /
